Screens: PubChem, National Center for Advancing Translational Sciences (NCATS)
L3MBTL1 inh: L3MBTL1 (human) inhibition; AlphaScreen L3MBTL1–H3K9me1 peptide binding; actives 0.66% (n = 230,000); Q9Y468; Potency, µM (titrated, usually from 57.1 µM), for inactives: top-dose activity, negative = inhibition, hits mostly inhibitors; also: % is scaled to controls: 0 for no effect and ±100 for the full control effect; nearly all actives have a fitted effect of over 60% in size
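AlphaScreen proximity signal between nickel-chelate acceptor and streptavidin donor beads (final 10 ug/mL) reports binding of 50 nM L3MBTL1 to 75 nM biotin-H3 K9me1 peptide; complex incubated with compounds 30 min at room temperature; cefsulodin titration as control.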
BAZ2B inh: inhibitors of human BAZ2B bromodomain; Q9UIF8; AlphaScreen BAZ2B-H3K14Ac peptide displacement; Potency, µM (highest dose often 114 µM), for the others: at the highest dose activity change, negative = inhibition, usual class: inhibitors; actives 4.4% (n = 360,000); AID 504333; also: % is scaled to controls: 0 for no effect and ±100 for the full control effect; nearly all actives have a fitted effect of over 60% in size
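Protein-peptide AlphaScreen: BAZ2B 50 nM, b-H3K14Ac 50 nM, 1x PBS pH 7.4 + 0.01% Tween-20. Preincubation 30 min RT; cpd 30 min RT (top 110 uM); beads 20 min RT, light-protected.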
JMJD2A Tudor inh: blocks the human JMJD2A Tudor domain; O75164; AlphaScreen JMJD2A-Tudor / H3K4me3 peptide binding; AID 504339; actives 4.4% (n = 390,000); Potency, µM (highest dose often 114 µM), without a hit: top-dose activity change, negative = inhibition, usual class: inhibitors; also: % is scaled to controls: 0 for no effect and ±100 for the full control effect; nearly all actives have a fitted effect of over 50% in size
G9a inh: blocks human histone lysine methyltransferase G9a. G9a H3K9 monomethylation, AlphaScreen, 2 h. Potency, µM (titrated, usually from 102 µM), for the others: top-dose activity, negative = inhibition, usual class: inhibitors. actives 8.8% (n = 350,000). AID 504332; also: % is scaled to controls: 0 for no effect and ±100 for the full control effect; nearly all actives have a fitted effect of over 75% in size
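Compounds were preincubated with 20 nM G9a for 15 min, after which biotinylated H3K9 peptide (500 nM) and SAM (20 uM) started a 2 h room-temperature reaction. Monomethylated product was quantified by antibody-based AlphaScreen chemiluminescence.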
HP1b binding inh: inhibitors of HP1-beta chromodomain binding to methylated histone tails; P83916; AlphaScreen HP1-beta / biotin-H3K9me3 peptide binding; Potency, µM (series often up to 114 µM), inactives show top-dose activity change, negative = inhibition, hits mostly inhibitors; actives 0.56% (n = 390,000); also: nearly all actives have a fitted effect of over 70% in size
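Compound inhibition of the preformed complex between 50 nM HP1-beta and 50 nM biotinylated H3K9me3 peptide was read by AlphaScreen. Buffer was PBS pH 7.4 with 0.01% Tween-20. Incubations ran 30 min at room temperature, with 10 ug/mL donor/acceptor beads.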
Sfp PPTase inh: inhibitors of Bacillus subtilis Sfp phosphopantetheinyl transferase. actives 3.5% (n = 310,000). Potency, µM, without a hit: largest response in the series, negative = inhibition, usual class: inhibitors. Q9F4F7. AID 1490. Biochemical Sfp PPTase activity, qHTS;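 also: the enzyme is Sfp with the accession as filed and its product quenches rhodamine fluorescence; 0% = enzyme reaction without inhibitor and -100% = no enzyme wells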
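Fluorescence-quenching assay: 15 nM Sfp-PPTase preincubated 15 min at room temperature with compound, then 5 uM rhodamine-CoA and 12.5 uM BHQ-2-labelled YbbR peptide added. Fluorescence (ex 525/em 598 nm) read at start and after 30 min; difference gives rate.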
Numbers without * were called inactive; u = inconclusive; x = no result shown; [ ] = remark or other dose. Only some compounds are listed: those with a hit (about 12% of all), similar ones and a draw of the others. Calls follow the shape of the dose curve; as a rule, active = well fitted curve in the direction sought with a large enough effect; inconclusive = small, poorly fitted or top-dose-only effect, or another doubt; inactive = no such curve, though single readings can be large; an effect the other way counts as inactive or inconclusive. Potency is read from the fitted curve at half-maximal effect.

SMILES	L3MBTL1 inh	BAZ2B inh	JMJD2A Tudor inh	G9a inh	HP1b binding inh	Sfp PPTase inh
CCCS(=O)(=O)N1CC(=O)N(c2ccccc2C)C(C)(C(=O)NC2CCCCC2)C1 (configuration not stated)	x	-1%	-1%	4%[59 µM]	29%	x
CCCCCNC(=O)CCn1c(=O)[nH]c2ccccc2c1=O	x	-5%	-7%	3%[59 µM]	8%	x
CCC(Oc1ccccc1)C(=O)Nc1ccc(O)c(-c2nc3cc(C)ccc3o2)c1 (configuration not stated)	x	1%	2%	23%[59 µM]	67%	x
CCN(CC)c1ccc(NC(=O)C(C)C)cc1	-3%	-3%	u	11µM*	5%	-1%
Cc1cccc(NC2=C/C(=N/S(=O)(=O)c3cccs3)c3ccccc3C2=O)c1	1.6µM*	2.5µM*	5.6µM*	u	u	u
COCCn1c(=O)[nH]c2cc(C(=O)Nc3nnc(C)s3)ccc21	x	3%	-12%	79µM*	-3%	-9%
COc1ccc(S(=O)(=O)N(Cc2nc(-c3ccccc3)no2)C2CCCCC2)cc1	x	8%	9%	20%[59 µM]	52%	x
Cc1c(NC(=O)C(C)OC(=O)c2cc(-c3cccc4ccccc34)nc3ccccc23)c(=O)n(-c2ccccc2)n1C (configuration not stated)	-2%	-5%	-27%	11µM*	-3%	0%
Cc1nc(SCC(=O)Nc2ccc(S(=O)(=O)N3CCOCC3)cc2)c2c(C)c(C)sc2n1	-1%	x	1%	x	52%	x
Cc1cc(=O)c2cc(C(=O)Nc3ccc(C)c(C)c3)ccc2[nH]1	x	-1%	-10%	u	48%	x
Cc1ccc2sc(C)[n+](CCC(C)S(=O)(=O)[O-])c2c1 (configuration not stated)	-1%	9%	-8%	-7%[59 µM]	55%	40µM*
CCc1ccc(C(=O)c2cn(Cc3ccc(F)cc3)c3cc(OC)c(OC)cc3c2=O)cc1	x	-28%	-21%	-41%[59 µM]	13%	x
CCc1cccc2sc(N(CCCN3CCOCC3)C(=O)CS(=O)(=O)c3ccccc3)nc12	-10%	5%	u	6%	17%	x
CC(=O)Nc1ccc(S(=O)(=O)N2CCN(c3ccc(C)c(C)c3)CC2)cc1	x	-22%	-18%	1%[59 µM]	21%	x
CC(C)CCNCC(O)CON=C1c2ccccc2-c2ccccc21 (configuration not stated)	7%	-34%	-9%	-23%	44%	35µM*
O=C(O)CCC/C=C\C[C@H]1C(=O)C[C@@H](O)[C@@H]1/C=C/[C@@H](O)CCc1ccccc1	x	x	x	26%[59 µM]	x	6%
COc1cc([C@H]2Oc3c(OC)cc(CCCO[C@@H]4O[C@H](CO)[C@@H](O)[C@H](O)[C@H]4O)cc3[C@@H]2CO)ccc1O	-11%	7%	-10%	-8%[12.7 µM]	40%	x
Cc1cc(=O)[nH]c(SCc2nnc(-c3ccccc3)o2)n1	x	2%	-4%	7.9µM*	31%	12%
CCC1=C(c2ccc(C)cc2)S(=O)(=O)N=C1N1CCC(C(=O)Nc2ccccc2C(=O)OC)CC1	x	-14%	-28%	9%[59 µM]	u	x
O=C1N=C(N2CCOCC2)S/C1=C1\C(=O)N(Cc2ccccc2)c2ccccc21	-1%	21%	-15%	15%[59 µM]	27%	-8%
COc1ccc(S(=O)(=O)N=Nc2c(O)[nH]c3ccccc23)cc1	x	-3%	-27%	3.2µM*	61%	-13%
Cc1ccc(NC(=O)CSc2nc3ccc(NC(=O)c4cccc(Cl)c4)cc3s2)c(C)c1	x	-2%	-9%	-13%[59 µM]	4%	x
CCOC(=O)c1cc2c(N)c(C(=O)c3cc(C#N)c(SC)nc3C)sc2nc1C	3%	7%	-10%	45µM*	20%	40µM*
O=C1CCCN1CCCNCC(O)c1ccccc1 (configuration not stated)	x	u	1µM*	-2%	u	-22%
CCCCSc1nc(C(=O)O)cc(=O)[nH]1	10%	-2%	40µM*	40µM*	40%	u
CCOC(=O)N1CCN(S(=O)(=O)c2ccc(C(=O)N(CCN(C)C)c3nc4ccc(CC)cc4s3)cc2)CC1	x	u	u	50µM*	-1%	2%
c1ccc(CSc2nnnn2-c2ccccc2)cc1	x	148%	45%	211%	109%	-10%
Cc1ccc(NC(=O)Cn2cc(S(=O)(=O)Cc3ccc(F)cc3)c3ccccc32)cc1Cl	x	50µM*	56µM*	-50%[59 µM]	-30%	x
